ELG1 DNA repair: inhibitors of ELG1-dependent DNA repair in HEK293T cells; HEK293T ELG1-luciferase reporter, luminescence, 16 h; DNA damage induced by 5-fluorouridine; Potency, µM (titrated, usually from 46.1 µM), inactives show at the top dose activity change, negative = inhibition, most hits filed as inhibitors; 2.3% of 330,000 active; also: nearly all actives have a fitted effect of over 55% in size
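DMSO vehicle served as the neutral condition. Each well held 2,000 cells given 5-fluorouridine plus compound; after 16 hr at 37 °C/5% CO2, ONE-Glo was added and luciferase measured 30 min later.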
12-LOX inh: inhibitors of human 12S-lipoxygenase ALOX12; Potency, µM (top dose mostly 108 µM), without a hit: at the top dose activity change, negative = inhibition, usual class: inhibitors; P18054; AID 1671190; purified 12hLO, xylenol orange hydroperoxide absorbance; 1.1% of 580,000 active
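Hydroperoxide product was detected by ferrous iron/xylenol orange as the 573 to 405 nm absorbance ratio. Arachidonic acid at 40 uM (final) was turned over for 30 min at room temperature by 150 nM human 12hLO, pH 7.0 Hepes buffer, after 15 min compound preincubation.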
TDP1 cell noCPT: qHTS for Inhibitors of human tyrosyl-DNA phosphodiesterase 1 (TDP1): qHTS in cells in absence of CPT | DT40 Tdp1-/- hTDP1 cells, no CPT, ATP luminescence, 48 h | Potency, µM (highest dose often 46.2 µM), for the others: at the top dose activity change, negative = growth inhibition, hits mostly inhibitors | 15% of 420,000 active | AID 686978, 2013; also: nearly all actives have a fitted effect of over 55% in size
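Cells were dispensed at 400 per well, compounds added by pin tool, plates incubated ≥48 hr at 37 °C, then CellTiter-Glo added for 30 min at room temperature before luminescence reading. Line: DT40 Tdp1-/- complemented with hTDP1; camptothecin omitted.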
VP16 counter: inhibits Gal4-VP16 luciferase reporter, ROR gamma counter-screen | Drosophila S2 Gal4-VP16 UAS-luciferase, luminescence, 20 h | Potency, µM (titrated, usually from 53.6 µM), inactives show at the top dose activity, negative = inhibition, hits mostly inhibitors | 3.5% of 310,000 active | AID 2546;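 also: Gal4-VP16 expression switched on by copper sulfate through the metallothionein promoter; nearly all actives have a fitted effect of over 50% in size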
RORgamma inh: inhibitors of mouse ROR gamma transcriptional activity; P51450; Drosophila S2 Gal4-RORgamma UAS-luciferase reporter, 20 h; Potency, µM (top dose mostly 53.6 µM), for inactives: at the highest dose activity change, negative = inhibition, actives largely listed as inhibitors; 5.4% of 310,000 active; AID 2551; also: nearly all actives have a fitted effect of over 60% in size
Target sequence (P51450 whole entry, looked up, the tested form may be a part): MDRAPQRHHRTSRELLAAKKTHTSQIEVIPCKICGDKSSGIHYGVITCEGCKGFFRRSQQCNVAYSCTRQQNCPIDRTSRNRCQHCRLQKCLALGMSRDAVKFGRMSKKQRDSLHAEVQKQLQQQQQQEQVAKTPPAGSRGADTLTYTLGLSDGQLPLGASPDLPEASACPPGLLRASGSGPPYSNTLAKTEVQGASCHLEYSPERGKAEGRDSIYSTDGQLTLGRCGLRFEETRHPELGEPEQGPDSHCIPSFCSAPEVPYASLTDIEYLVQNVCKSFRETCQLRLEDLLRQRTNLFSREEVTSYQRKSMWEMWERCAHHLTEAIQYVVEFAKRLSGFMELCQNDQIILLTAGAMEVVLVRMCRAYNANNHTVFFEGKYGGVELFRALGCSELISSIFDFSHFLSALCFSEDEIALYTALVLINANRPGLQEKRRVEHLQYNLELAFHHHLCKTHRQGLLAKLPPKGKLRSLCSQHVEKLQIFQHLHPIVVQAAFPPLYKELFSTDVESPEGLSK
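Schneider cells (Drosophila), stable Gal4 DBD–ROR gamma + UAS-luc; 1 hr cmpd preincubation; Cu2+ induction 700 uM final; 20 hr ambient; luminescence.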
TDP1 cell CPT: DT40-hTDP1 cell growth loss with CPT; chicken DT40 Tdp1-/-;hTDP1 cells + 20 nM CPT, ATP luminescence, 48 h; Potency, µM (titrated, usually from 46.2 µM), for inactives: top-dose activity change, negative = growth inhibition, actives largely listed as inhibitors; 12% of 420,000 active; AID 686979; also: nearly all actives have a fitted effect of over 55% in size
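Chicken DT40 Tdp1-/- cells stably complemented with human TDP1 were seeded at 400 cells/well in medium containing 20 nM camptothecin, exposed to pin-transferred compounds, and grown at 37 °C for at least 48 hr. Viability was read as ATP luminescence.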
* marks the source's active call; other numbers are inactive results; ? = inconclusive; / = no result shown; [ ] = dose if it differs, or a comment. Most compounds without a hit are left out; they make up all but 15% or so of the library. Calls follow the shape of the dose curve; as a rule, active = well fitted curve in the direction sought with a large enough effect; inconclusive = small, poorly fitted or top-dose-only effect, or another doubt; inactive = no such curve, though single readings can be large; an effect the other way counts as inactive or inconclusive. % is scaled to controls: 0 for no effect and ±100 for the full control effect; potency is read from the fitted curve at half-maximal effect.

SMILES	ELG1 DNA repair	12-LOX inh	TDP1 cell noCPT	VP16 counter	RORgamma inh	TDP1 cell CPT
COc1ccccc1N1CCN(C(=O)CSc2nnc3n2C(C)(C)Cc2ccccc2-3)CC1	9.2µM*	-2.6%	14.6µM*	-4.4%	1.0%	13µM*
Cc1ccc(-c2nn(C)c(=O)c3c2CCCC3)cc1S(=O)(=O)NC1CC1	/	19.3%	/	/	/	/
Cc1cc(N2CCN(C(c3ccccc3)c3ccccc3)CC2)n2ncnc2n1	/	?	?	12.8%	11.8%	23.1µM*
CC(=O)c1ccc(NC(=O)CSc2cn(CC(=O)N(C(C)C)C(C)C)c3ccccc23)cc1	/	-25.5%	14.6µM*	/	/	?
Brc1ccc2nc(C3CCCCC3)c(Cc3ccccc3)n2c1	/	-29.7%	?	/	/	?
CCN(CC)S(=O)(=O)c1ccc(C)c(NC(=O)Cc2ccccc2F)c1	/	6.9%	/	/	/	/
CCC(C)OC(=O)COc1ccc2c(=O)c(Oc3ccc(C(C)(C)C)cc3)coc2c1 (centres undefined)	/	34.3%	/	/	/	/
CCOc1ccc2nc(N3CCCC(C(=O)N4CCN(CC)CC4)C3)sc2c1 (centres undefined)	?	?	-22.5%	-12.7%	29.1%	-3.8%
Cc1cc(C)c(C(O)c2ncc(-c3ccccc3C)[nH]2)c(C)c1 (centres undefined)	/	4.6%	-29.3%	/	/	-29.7%
O=C(NCCC1=CCCCC1)C1CCC(CNS(=O)(=O)c2ccccc2)CC1 (centres undefined)	-2.4%	-9.2%	?	-17.0%	26.1%	-28.6%
CCn1ccc2sc(C)c(C(=O)O)c2c1=O	/	-1.1%	/	/	/	/
CCc1ccc(-c2c(C)sc(N)c2C#N)cc1	/	28.2µM*	/	/	/	/
O=c1nccc(N/N=C/c2ccccc2O)[nH]1	?	4.1%	0.326µM*	7.08µM*	3.55µM*	0.231µM*
CC(=O)Nc1ccc(SC(C)C(=O)N(C)c2ccccc2)cc1 (centres undefined)	/	-4.9%	/	/	/	/
Brc1ccc(/C=N/Nc2ccccc2)cc1	?	44.7µM*	-25.8%	3.1%	24.9%	?
COc1ccc(N2CCN(C(=O)c3ccc(NS(=O)(=O)c4cccc(F)c4)cc3)CC2)cc1	-23.6%	-25.1%	?	3.6%	34.4%	?
Cc1ccc2c(c1)c(-c1ccccc1)c(-c1ccccc1)n2CCC#N	/	2.4%	/	/	/	/
CCC1(CC)Cc2ccccc2C(N)=C1C#N	-0.2%	146.7%	20.6µM*	-9.9%	-34.4%	20.6µM*
Cc1nc2ccccc2c(=O)n1/N=C/c1c(O)ccc2ccccc12	?	-7.5%	18.4µM*	?	12.6µM*	?
C#CC(C)(C)NS(=O)(=O)c1cc(-c2nnc(Nc3ccc(C)cc3)c3ccccc23)ccc1C	/	-17.5%	?	/	/	20.6µM*
COc1ccc(/C=N/Nc2ncnc3scc(-c4ccccc4)c23)cc1OC	18.4µM*	6.5%	?	0.891µM*	3.55µM*	?
COc1ccccc1N(C)C(=O)Cn1c(=O)oc2cc(S(=O)(=O)N3CCCC3)ccc21	/	-24.8%	?	/	/	?
COc1cc(CCCN2C(=S)NC[C@@H]2c2ccccc2)cc(OC)c1OC	-0.2%	?	16.4µM*	?	10µM*	25.9µM*
CC(C)C[C@H]1CN([C@@H](Cc2ccccc2)CN2CCC[C@H]2CN2C(=O)C(=O)NC[C@@H]2Cc2ccccc2)C(=O)C(=O)N1CCc1ccccc1	/	0.2%	?	/	/	?
COCCNC(=S)N/N=C/c1ccc(OCc2ccc(C(=O)OC)cc2)cc1	14.5%	-9.1%	-1.8%	-18.7%	?	7.4%
SMILES	ELG1 DNA repair	12-LOX inh	TDP1 cell noCPT	VP16 counter	RORgamma inh	TDP1 cell CPT
COCCNC(=O)[C@@H]1C[C@H](Oc2cccnc2)CN1C(=O)c1cc2ccc(OC)cc2[nH]1	/	20.8%	/	/	/	/
S=C(NCCc1ccccn1)NC1CC2CCC1C2 (centres undefined)	?	?	-11.3%	?	6.31µM*	26.6%
Cc1ccc(-c2c(C(F)(F)F)nn3c(N4CCN(CCO)CC4)cc(C)nc23)cc1	/	57.6%	/	/	/	/
CN(C)c1ccc(-c2cccc(C3CC=CC4C3C(=O)N(Cc3ccccc3)C4c3ccc(C(F)(F)F)cc3)c2)cc1 (centres undefined)	8.3%	-3.0%	23.1µM*	-8.6%	1.5%	11.6µM*
COc1cccc(/C=C/C(=O)Nc2ccc3c(c2)OCCO3)c1OC	?	-14.7%	?	?	1.12µM*	18.4µM*
NC(=O)c1c(NC(=O)Cn2cc([N+](=O)[O-])cn2)sc2c1CCCC2	-4.8%	-19.5%	?	1.9%	?	?
COc1cc(OC)c(NC(=O)N2CCN(c3ccc(=O)n(-c4ccc(F)cc4)n3)CC2)cc1Cl	/	17.8%	/	/	/	/
Cc1ccc(C(=O)NCC(C)(C)CNC(=O)c2ccc(C)o2)o1	/	-1.4%	/	/	/	/
CCCCn1nnnc1C(c1cc2ccccc2o1)N1CCOCC1 (centres undefined)	/	0.0%	-21.3%	/	/	2.4%
CC(C)OC(=O)c1sc2nc(-c3ccccc3)ccc2c1N	?	-0.3%	?	?	7.08µM*	-15.1%
N#C/C(=C/c1ccc(O)cc1)c1nc2ccccc2[nH]1	/	2.4%	/	/	/	/
Cc1ccccc1C(=O)Nc1cccc(N)c1	?	1.1%	1.5%	-25.0%	21.8%	1.9%
Cn1cccc1/C=N/n1c(-c2ccccc2)n[nH]c1=S	1.0%	?	-4.7%	?	14.1µM*	-7.0%
CCSc1nn(CC(=O)Nc2ccc(C(=O)OC)cc2)c(N)c1S(=O)(=O)c1ccc(C)cc1	/	-29.0%	20.6µM*	/	/	16.4µM*
Cc1ccc(C)c(N2CCN(S(=O)(=O)c3ccc(-c4cnc(C5CC5)o4)cc3)CC2)c1	/	-17.5%	9.2µM*	/	/	14.6µM*
COC(=O)CC1c2cc(OC)c(OC)cc2CCN1Cc1nc(C2CC2)no1 (centres undefined)	/	-28.3%	/	/	/	/
O=[N+]([O-])c1c(Nc2ccc(O)cc2)cc(Cl)c2nonc12	?	?	1.3µM*	4.47µM*	5.62µM*	1.3µM*
CCCCOc1ccc(-c2nc(C3CC(=O)N(c4ccc(F)cc4)C3)no2)cc1 (centres undefined)	/	11.4%	/	/	/	/
O=C1c2ccccc2C(=O)N1c1ncc(Cc2ccc(Cl)cc2)s1	?	-2.0%	?	-5.7%	-21.9%	18.4µM*
Cc1cccc(C(=O)Nc2cc(-c3nc4cccnc4s3)ccc2C)c1	/	9.0%	?	/	/	?
CCc1nc2c(OCc3ccc(C#N)cc3)cccn2c1N(C)C(=O)c1ccc(C)cc1	/	?	18.4µM*	/	/	18.4µM*
